SW480 rereplic = induces DNA re-replication in SW480 colon adenocarcinoma cells; 340,000 compounds, 1.8% hits; SW480 DNA re-replication, Hoechst DNA content imaging, 48 h; Potency, µM (doses to about 46.1 µM), for the others: at the top dose re-replication activation, usual class: activators; further: % of control where 0% means no effect; nearly all actives have a fitted effect of over 55% in size
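Per well, 250 cells were exposed to pinned compound for 48 hr. Nuclear DNA was visualised with Hoechst (40 min, 37 C) and total object intensity recorded by fluorescence scanning.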
KB-3-1 tox = KB-3-1 parental cell cytotoxicity; KB-3-1 viability, CellTiter-Glo ATP luminescence, 72 h; Potency, µM (titrated, usually from 46.1 µM), usual class: cytotoxic; 400,000 compounds, 1.4% hits; further: on the % scale 0 is the no-effect control and ±100 the full control effect; nearly all actives have a fitted effect of over 60% in size
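Multi-concentration cytotoxicity screen in KB-3-1 cells grown in DMEM lacking phenol red with 10% FBS. After 72 h at 37 °C with compound, ATP-dependent luminescence was recorded.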
HT1080 IDH1KD tx = kills HT-1080 cells with IDH1 knockdown. Potency, µM (titrated, usually from 46.1 µM), for the others: at the highest dose activity, negative = toxicity, hits mostly cytotoxic. HT-1080 IDH1 knockdown viability, ATP luminescence, 48 h. 360,000 compounds, 2% hits. AID 686971;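 further: 0% = DMSO wells and -100% = cell-free medium wells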
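After a 2 h attachment period, IDH1KD HT-1080 cells took pin-transferred compound for 48 h at 37 °C; ATP-based luminescence after 10 min room-temperature reagent incubation reported viability.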
KB-V1 cytotox = KB-V1 MDR subline cytotoxicity; Potency, µM (doses to about 46.1 µM), usual class: cytotoxic; KB-V1 MDR cells viability, CellTiter-Glo, 72 h; 400,000 compounds, 3.4% hits; AID 1347076; further: on the % scale 0 is the no-effect control and ±100 the full control effect; nearly all actives have a fitted effect of over 60% in size
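KB-V1 cells (P-gp-expressing MDR subline of KB-3-1) in phenol-red-free DMEM with 10% FBS were exposed to library compounds over a concentration series for 72 h at 37 degrees C. Viability read by CellTiter-Glo luminescence; concentration-effect curves fitted after normalization.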
MCF10A rereplic = induces DNA re-replication in MCF 10a normal breast cells. 350,000 compounds, 2.9% hits. AID 624296. MCF 10A DNA re-replication, Hoechst nuclear intensity, 48 h. Potency, µM (series often up to 46.1 µM), for inactives: at the top dose activity, positive = re-replication, hits mostly activators; further: % of control where 0% means no effect; nearly all actives have a fitted effect of over 50% in size
HT1080-NT tox = kills 2HG-producing HT-1080-NT fibrosarcoma cells; Potency, µM (highest dose often 46.1 µM), for the others: at the top dose activity, negative = less viability, most hits filed as cytotoxic; HT-1080-NT fibrosarcoma viability, CellTiter-Glo ATP luminescence, 48 h; 360,000 compounds, 1.6% hits;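 further: NT is the 2HG producing partner of a matched IDH1 knockdown line; 0% = DMSO-treated cells and -100% = media-only wells without cells; nearly all actives have a fitted effect of over 55% in size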
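750 cells/well, RPMI + 5% FBS; 2 h settle, compound pin-transfer, 48 h at 37 degrees C. CellTiter-Glo 10 min RT, luminescence. Normalized to DMSO and media-only wells.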
* marks the source's active call; other numbers are inactive results; [ ] = another dose, or the depositor's remark. Hits are enriched below; roughly 7.9% of the tested compounds scored in any of these assays. The call rests on the fitted dose curve; in most records, active means well fitted curve in the direction sought with a large enough effect; inconclusive means small, poorly fitted or top-dose-only effect, or another doubt; inactive means no such curve, though single readings can be large; an effect the other way counts as inactive or inconclusive. Potency means the concentration at half of the fitted maximal effect.

Results for Cc1ccc(NC(=O)c2ncn(CCCN(CCCn3cnc(C(=O)Nc4ccc(C)c(C)c4)n3)Cc3ccc4[nH]ccc4c3)n2)cc1C ?
SW480 rereplic: inconclusive; KB-3-1 tox: inactive; HT1080 IDH1KD tx: 21µM*; KB-V1 cytotox: inactive; MCF10A rereplic: inconclusive; HT1080-NT tox: 16µM*

Results for Cc1ccc2nc(C3CCCCC3)c(CC(C)(C)C)n2c1 ?
KB-3-1 tox: inactive; HT1080 IDH1KD tx: inconclusive; KB-V1 cytotox: inactive; HT1080-NT tox: 16µM*

How did Cc1ccc(S(=O)(=O)N(C)c2ccc(C(=O)N3CCN(Cc4ccc5c(c4)OCO5)CC3)cc2)cc1 do in these assays?
SW480 rereplic: 7%; KB-3-1 tox: 12µM*; HT1080 IDH1KD tx: inconclusive; KB-V1 cytotox: 1.6µM*; MCF10A rereplic: inconclusive; HT1080-NT tox: inconclusive

Results for CCOC(=O)c1sc(=S)n(C)c1NC(=O)c1ccc(C(C)(C)C)cc1 ?
SW480 rereplic: 2%; KB-3-1 tox: inconclusive; HT1080 IDH1KD tx: 16µM*; KB-V1 cytotox: inconclusive; MCF10A rereplic: inconclusive; HT1080-NT tox: inconclusive

Results for CCCCOC(=O)CSc1nnc(-c2cc(OC)c(OC)c(OC)c2)o1 ?
SW480 rereplic: -14%; KB-3-1 tox: inactive; HT1080 IDH1KD tx: 2%; KB-V1 cytotox: inactive; MCF10A rereplic: 23%; HT1080-NT tox: 11%

How did O=C(c1ccccc1)N1CCN(Cc2ccc3c(c2)OCO3)CC1 do in these assays?
SW480 rereplic: -5%; KB-3-1 tox: inactive; HT1080 IDH1KD tx: 16%; KB-V1 cytotox: inactive; MCF10A rereplic: 6%; HT1080-NT tox: 10%

How did Cc1ccc(-c2csc3nnc(SCC(=O)Nc4cccc(C)n4)n23)cc1 do in these assays?
SW480 rereplic: -2%; KB-3-1 tox: inactive; HT1080 IDH1KD tx: -3%; KB-V1 cytotox: 7.3µM*; MCF10A rereplic: 3%; HT1080-NT tox: -6%

Results for Cc1cccc(NC(=O)c2ccc([N+](=O)[O-])s2)n1 ?
SW480 rereplic: -1%; KB-3-1 tox: inactive; HT1080 IDH1KD tx: inconclusive; KB-V1 cytotox: inactive; MCF10A rereplic: 11%; HT1080-NT tox: inconclusive

Results for Cc1cc(C(=O)Cn2nc(C(=O)O)c3ccccc3c2=O)c(C)n1-c1ccccc1 ?
SW480 rereplic: 2%; KB-3-1 tox: inactive; HT1080 IDH1KD tx: -7%; KB-V1 cytotox: 16µM*; MCF10A rereplic: 0%; HT1080-NT tox: 5%

How did COc1ccc(-c2cccc(C3CC=CC4C3C(=O)N(Cc3ccccc3)C4c3ccc(C(F)(F)F)cc3)c2)cc1 (stereo unspecified) do in these assays?
SW480 rereplic: 12%[9.22 µM]; KB-3-1 tox: inconclusive; HT1080 IDH1KD tx: -15%; KB-V1 cytotox: inactive; MCF10A rereplic: inconclusive; HT1080-NT tox: -3%

Results for N#C/C(=C\c1c[nH]c2ccc(Br)cc12)c1ccccn1 ?
SW480 rereplic: inconclusive; KB-3-1 tox: inactive; HT1080 IDH1KD tx: inconclusive; KB-V1 cytotox: inactive; MCF10A rereplic: inconclusive; HT1080-NT tox: 26µM*

What do the screens show for `C=C1CC(Cn2cc(Br)c(=O)[nH]c2=O)(c2ccc(-c3ccccc3)cc2)OC1=O` (stereo unspecified)?
SW480 rereplic: inconclusive; KB-3-1 tox: inconclusive; HT1080 IDH1KD tx: 1.6µM*; KB-V1 cytotox: inactive; MCF10A rereplic: inconclusive; HT1080-NT tox: 2.3µM*

Results for Cn1c(CN2CCOCC2)nc2cc(NC(=O)COc3ccccc3)ccc21 ?
SW480 rereplic: 1%; KB-3-1 tox: inactive; HT1080 IDH1KD tx: 3%; KB-V1 cytotox: 16µM*; MCF10A rereplic: -2%; HT1080-NT tox: -9%

What do the screens show for `CS(=O)(=O)c1ccc(C(=O)OCC(=O)NCc2cccs2)cc1[N+](=O)[O-]`?
SW480 rereplic: 9.2µM*; KB-3-1 tox: inconclusive; HT1080 IDH1KD tx: -26%; KB-V1 cytotox: inconclusive; MCF10A rereplic: 4.1µM*; HT1080-NT tox: inconclusive

Results for CCN1CCCC1CNCC(O)COc1ccc(C(C)(C)C)cc1C (stereo unspecified) ?
SW480 rereplic: inconclusive; KB-3-1 tox: inactive; HT1080 IDH1KD tx: inconclusive; KB-V1 cytotox: inactive; MCF10A rereplic: 9.2µM*; HT1080-NT tox: -28%

Results for CCS(=O)(=O)Nc1ccc2c(c1)OCO2 ?
SW480 rereplic: 1%; KB-3-1 tox: inactive; HT1080 IDH1KD tx: -12%; KB-V1 cytotox: inactive; MCF10A rereplic: 1%; HT1080-NT tox: -1%

Results for O=C(CN1CCN(S(=O)(=O)N2CCCCCC2)CC1)Nc1ccc(F)cc1 ?
SW480 rereplic: 7%; KB-3-1 tox: inactive; HT1080 IDH1KD tx: -13%; KB-V1 cytotox: inconclusive; MCF10A rereplic: 3%; HT1080-NT tox: -12%

How did N=C1C(c2ccccc2)=C(O)CN1c1ccc2c(c1)OCO2 do in these assays?
SW480 rereplic: 2%; KB-3-1 tox: inactive; HT1080 IDH1KD tx: 20%; KB-V1 cytotox: inactive; MCF10A rereplic: 16µM*; HT1080-NT tox: 4%

What do the screens show for `Cc1nn(-c2ccccc2)c(Cl)c1/C=N/Nc1nc2ccccc2[nH]1`?
SW480 rereplic: inconclusive; KB-3-1 tox: inconclusive; HT1080 IDH1KD tx: inconclusive; KB-V1 cytotox: inconclusive; MCF10A rereplic: 7.3µM*; HT1080-NT tox: inconclusive

How did COc1ccc(N(C(=O)c2ccncc2)S(=O)(=O)c2ccc3c4c(cccc24)C(=O)N3C)cc1 do in these assays?
SW480 rereplic: -62%; KB-3-1 tox: inactive; HT1080 IDH1KD tx: -11%; KB-V1 cytotox: inactive; MCF10A rereplic: 11%; HT1080-NT tox: -16%

How did COc1ccc(CNc2nc3c(c(=O)n(Cc4ccc(Cl)cc4)c(=O)n3C)n2C)cc1 do in these assays?
SW480 rereplic: inconclusive; KB-3-1 tox: inconclusive; HT1080 IDH1KD tx: -30%; KB-V1 cytotox: 16µM*; MCF10A rereplic: 12%; HT1080-NT tox: inconclusive

How did CCOc1ccc(N(C(C)C(=O)NCCSc2ccc(Cl)cc2)S(C)(=O)=O)cc1 (stereo unspecified) do in these assays?
KB-3-1 tox: inconclusive; KB-V1 cytotox: inactive

Results for Cc1ccnc(NC(c2ccccc2F)c2ccc3cccnc3c2O)c1 (stereo unspecified) ?
KB-3-1 tox: inconclusive; KB-V1 cytotox: inactive

How did CCOC(=O)N1CCC(NC(=O)C2=CCN(S(=O)(=O)c3ccc(OC)cc3)CC2)CC1 do in these assays?
SW480 rereplic: 19%; KB-3-1 tox: inactive; HT1080 IDH1KD tx: 0%; KB-V1 cytotox: inactive; MCF10A rereplic: 5%; HT1080-NT tox: 2%

Results for Oc1ccccc1Oc1c(F)c(F)nc(N2CCCC2)c1F ?
SW480 rereplic: 12%; KB-3-1 tox: inactive; HT1080 IDH1KD tx: 3%; KB-V1 cytotox: inactive; MCF10A rereplic: inconclusive; HT1080-NT tox: 7%
